ANO1 block = mouse TMEM16A channel inhibition, primary screen | HEK293 TMEM16A/YFP iodide influx fluorescence, ionomycin | normalized B-score (activity score, 25-100; higher = stronger inhibition) at 10 µM | 1.2% of 310,000 active;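 active means ratio plate-corrected score three or more library SD toward inhibition, starting fluorescence score within five deviations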;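 further: score derived from kinetic fluorescence span divided by baseline fluorescence per well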
TMEM16A act = mouse TMEM16A channel activation, primary screen; HEK293 TMEM16A/YFP-H148Q/I152L, iodide quench fluorescence; stronger effect = lower value; Q8BHY3; 0.3% of 340,000 active; B-score at 10 µM; AID 623877;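 active means fluorescence-ratio B-score plate-corrected deviation score at least 3 library SD below zero, with starting fluorescence score within 5 deviations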;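 further: channel opened by trigger with iodide after compound preincubation; score built on the fluorescence ratio of max minus min over baseline; more negative score means more quench and so TMEM16A activation or potentiation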
m5-HT2A agonist = activates the mouse 5-HT2A serotonin receptor; 0.66% of 360,000 active; P35363; activation, % at 7.6 µM; CHO-K1 mHTR2A beta-arrestin complementation, luminescence; percent of 30 µM serotonin response; AID 624169;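 active means activation above a run cutoff, the mean activation of all tested compounds plus 3 SD, cut at about 14% in these data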;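 further: 0% = plate median of compound wells and 100% = 30 µM serotonin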
NOD2-RIPK2 inh = inhibitors of human NOD2-RIPK2 interaction; CHO BLA complementation NOD2-RIPK2, CCF4 ratio; inhibition, % at 4.98 µM; 0.38% of 360,000 active; in the data active means inhibition above about 21%;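 further: 0% = vehicle only and 100% = reference blocker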
Target sequence (O43353 whole entry, looked up): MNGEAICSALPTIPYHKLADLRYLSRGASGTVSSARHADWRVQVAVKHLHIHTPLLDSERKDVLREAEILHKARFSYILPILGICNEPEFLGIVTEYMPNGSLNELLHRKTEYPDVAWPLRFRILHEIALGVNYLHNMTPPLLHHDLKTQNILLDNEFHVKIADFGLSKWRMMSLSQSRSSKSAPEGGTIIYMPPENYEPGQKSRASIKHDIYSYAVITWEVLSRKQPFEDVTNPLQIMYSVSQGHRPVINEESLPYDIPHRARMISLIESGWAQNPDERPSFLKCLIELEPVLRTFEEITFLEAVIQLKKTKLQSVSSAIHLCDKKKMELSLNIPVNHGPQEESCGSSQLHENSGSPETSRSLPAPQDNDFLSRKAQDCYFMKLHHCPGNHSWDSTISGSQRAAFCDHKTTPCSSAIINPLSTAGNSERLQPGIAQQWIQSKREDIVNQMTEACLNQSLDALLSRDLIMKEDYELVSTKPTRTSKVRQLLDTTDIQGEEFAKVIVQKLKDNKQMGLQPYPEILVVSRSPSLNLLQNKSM
TLR9-MyD88 block = blocks human TLR9 binding to MyD88; Q9NR96+Q99836; CHO BLA complementation TLR9-MyD88, CCF4 FRET ratio; inhibition, % at 4.98 µM; 0.21% of 340,000 active;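 active means inhibition above the mean over all tested compounds plus 3 SD, cut at about 21% in these data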;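 further: 0% = DMSO only wells and 100% = clavulanate BLA inhibitor control wells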
TLR4 MyD88 comp = inhibitors of human TLR4-MyD88 binding | O00206+Q99836 | HeLa CL3-4 TLR4/MyD88 BLA complementation, FRET ratio | inhibition, % at 8.4 µM | 0.18% of 200,000 active | AID 861; in the data active means inhibition above about 25%;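 further: 0% = vehicle and 100% = reference inhibitor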
TMEM16A reconf = re-confirmation of mouse TMEM16A chloride channel inhibitors; shares compounds with ANO1 block; HEK293 TMEM16A/YFP-H148Q, iodide quench fluorescence; ionomycin added to raise cell calcium; inhibition, % at 10 µM; 39% of 2,300 active; AID 652189;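 active means mean duplicate percent inhibition, scaled so buffer wells are 0 and the reference blocker 100, over three buffer SD above buffer mean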
TMEM16A Ca cntr = counter-screen for TMEM16A inhibitors: effect on calcium mobilization | shares compounds with ANO1 block | TMEM16A/YFP HEK293, Fluo4 calcium mobilization | calcium response (% of ionomycin), % at 10 µM | 2% of 2,300 active | AID 652231;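 active means duplicate-averaged calcium signal over 20% of the ionomycin maximum, relative to buffer baseline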;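 further: each well's signal is peak minus trough fluorescence divided by its pre-addition baseline; 0% = buffer wells and 100% = ionomycin wells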
Parental YFP cnt = acts in parental YFP-HEK293 cells lacking TMEM16A, counter-screen. shares compounds with ANO1 block. iodide YFP quench, ionomycin. YFP ratio F(max-min)/F0 at 10 µM. 2,300 tested, under 10 active;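 active means yellow fluorescent protein signal ratio exceeding the buffer control mean by over 5 SD of those controls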;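 further: ratio is mean of duplicate wells from kinetic YFP trace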
ClC-1 inh = selectivity of TMEM16A inhibitors: inhibition of rat ClC-1 chloride channel; AID 652236; 2,300 tested, under 10 active; ratio percent, % at 10 µM; shares compounds with ANO1 block; CHO ClC-1-YFP, iodide influx fluorescence quench; iodide control reads 0, buffer control 100;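 active means duplicate-mean ratio percent above the mean of iodide-only control wells, which defines zero, plus 5 of their SD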;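 further: higher percent means stronger block of ClC-1 iodide influx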
* hit, by the source's call; i = inactive; · = no result given. Only some compounds are listed: those with a hit (about 2.4% of all), similar ones and a draw of the others.

SMILES	ANO1 block	TMEM16A act	m5-HT2A agonist	NOD2-RIPK2 inh	TLR9-MyD88 block	TLR4 MyD88 comp	TMEM16A reconf	TMEM16A Ca cntr	Parental YFP cnt	ClC-1 inh
Fc1cccc(Cl)c1-c1nnc2ccc3ccccc3n12	25*	i	6.7	-9.2	2.0	2.3	i	i	-0.898	-10.0
CC1([N+](=O)[O-])COC2(OC1)C(=O)Nc1ccccc12 (configuration not stated)	i	·	2.3	-4.4	-10.1	·	·	·	·	·
CCCC1(CCC)NC(=O)N(CC(=O)Nc2cccc(OC)c2)C1=O	100*	i	3.6	-0.7	-6.2	-1.4	i	i	-1.13	-9.5
CCOC(=O)c1ccc(NC(=S)N2CCN(C)CC2)cc1	25*	i	-7.2	3.7	0.8	·	i	i	-0.837	-0.5
CCOc1ccc(-c2nnn(CC(=O)c3ccc4c(c3)OCCO4)n2)cc1OCC	25*	i	-0.3	-1.6	-7.4	6.4	18.5%*	i	-1.02	-9.5
CCN(CC)S(=O)(=O)c1cc(NC(=O)COC(=O)CCC(=O)c2cccs2)ccc1C	25*	i	0.3	8.9	-7.0	-7.1	23.5%*	i	-0.968	-9.5
COc1cccc(OCCN2CCN(c3ncnc4c3cnn4-c3ccccc3)CC2)c1	100*	i	0.5	-5.4	-0.2	-4.4	i	i	-0.883	-9.5
N#C/C(=N\Nc1ccc(F)cc1)C(=O)C1CC1	25*	i	-1.9	-15.8	·	·	26.0%*	i	-0.821	-13.5
COc1ccc(COC(=O)C2=C(C)NC(=O)NC2c2ccc(OC)c(OC)c2)cc1 (configuration not stated)	i	i	9.1	2.3	7.7	·	·	·	·	·
CC(=O)Nc1ccc(S(=O)(=O)N(C2=NCC(C)S2)c2ccccc2)cc1 (configuration not stated)	i	i	-2.2	-0.7	2.4	-5.0	·	·	·	·
O=C1NC2(CCCCC2)CO1	i	i	6.9	-3.5	-3.6	·	·	·	·	·
COc1ccc([N+](=O)[O-])cc1NC1CCCCC1	i	i	6.4	2.3	-4.1	1.1	·	·	·	·
COc1ccc(C2CC(c3ccccc3OC(C)=O)=NN2C(=O)/C=C/c2ccccc2)cc1OC (configuration not stated)	i	i	-4.8	-22.2	-2.7	6.5	·	·	·	·
CCCCCCn1c(=O)n2n(c1=O)C[C@]1(OC(=O)NCc3ccccc3F)CN(S(=O)(=O)c3ccc(C)cc3)C[C@]1(O)C2	·	·	-0.6	4.1	-6.6	·	·	·	·	·
COc1cc(C(=O)NC23CC4CC(CC(C4)C2)C3)cc(OC)c1OC	i	i	1.3	8.1	3.0	·	·	·	·	·
O=C(Nc1ccc(Cl)cc1-c1nc2ccccc2s1)c1ccco1	i	i	-5.5	-3.2	14.0	4.2	i	i	-0.925	5.5
CCc1ccccc1NC(=O)c1cc2ncc(Br)cn2n1	i	i	2.4	-1.3	12.5	2.4	·	·	·	·
O=C(Cn1[nH]c(=O)c2ccccc2c1=O)OCC(=O)N(Cc1ccccc1)Cc1ccccc1	100*	i	-4.9	1.3	-1.5	-2.8	i	24.0%*	-0.898	-13.5
Cc1ccc2c(C)c(C(=O)NCC(C)(C)N3CCOCC3)oc2c1C	i	i	1.9	-1.6	0.8	·	·	·	·	·
CC(=O)Nc1ccc(Oc2cc(C#N)c(C#N)cc2N2CCCCCC2)cc1	100*	i	0.9	2.2	0.4	2.0	i	i	-1.13	4.0
CCCCCCNC(=O)CC(c1ccccc1)c1cc(Br)ccc1O (configuration not stated)	100*	i	-3.0	8.5	-0.9	-2.4	47.0%*	i	-0.88	-22.0
c1ccc(CC2=NCCN2)cc1	i	i	10.1	-14.8	-5.2	1.7	·	·	·	·
CC(=O)NS(=O)(=O)c1ccc(NC(=O)c2ccccc2F)cc1	25*	i	6.0	0.3	-1.6	-11.1	i	i	-0.854	-3.0
CCN(CC)c1nc(OCCNC(=O)Nc2ccccc2)nc(N(CC)CC)n1	100*	i	8.1	-5.3	-1.7	11.0	19.5%*	i	-1.02	-11.0
CC(C)(C)NC(=O)COc1ccc(CNCCc2ccccc2)cc1	i	i	-26.0	-1.0	-2.5	-0.6	·	·	·	·
SMILES	ANO1 block	TMEM16A act	m5-HT2A agonist	NOD2-RIPK2 inh	TLR9-MyD88 block	TLR4 MyD88 comp	TMEM16A reconf	TMEM16A Ca cntr	Parental YFP cnt	ClC-1 inh
O=C(NCc1ccccc1)c1cccc(COc2cc(Cl)ccc2Cl)c1	i	i	-7.8	-18.6	-3.6	-2.4	·	·	·	·
CCOc1ccccc1NC(=O)Cn1c(=O)oc2ccccc21	i	i	3.3	-5.7	-3.4	0.3	·	·	·	·
Cc1ccc(C(=O)C2=C(O)C(=O)N(Cc3ccco3)C2c2cccc(Br)c2)o1 (configuration not stated)	i	i	-0.5	-0.9	7.3	·	·	·	·	·
O=C(Cn1cnc2ccccc21)Nc1ccc(SC(F)F)cc1	25*	i	2.0	2.6	-0.6	0.8	20.5%*	i	-0.895	-20.0
CCCC(C(=O)NCc1ccco1)N(C(=O)CNS(=O)(=O)c1ccccc1)c1ccc(OC)cc1 (configuration not stated)	i	i	2.8	-1.3	3.2	-10.7	·	·	·	·
Cc1occc1C(=O)Nc1ccc(Br)cc1F	100*	i	-4.2	-0.2	1.8	-11.5	i	i	-0.87	-11.0
O=C(Nc1nc(-c2cccs2)c(C(=O)C(F)(F)F)s1)c1ccccc1	100*	i	0.9	-0.1	3.5	2.3	53.0%*	i	-1.14	-17.5
O=C(O)CN1C(=O)/C(=C\c2ccccc2OCc2ccccc2)SC1=S	·	·	3.3	-6.3	-3.4	·	·	·	·	·
O=C(NNC(=O)c1ccccc1OCc1ccccc1)c1ccccc1O	i	i	6.2	3.2	-5.0	·	·	·	·	·
CNc1nc(Oc2ccc3sc(C)nc3c2)c2sccc2n1	·	·	1.3	0.0	·	·	·	·	·	·
CCOC(=O)C1CCN(c2ncnc3c2oc2ccccc23)CC1	100*	i	1.6	5.3	3.5	3.0	22.0%*	i	-0.898	-16.0

High-throughput results deposited in PubChem by several laboratories.
